# Pf growth 48h = inhibits P. falciparum growth in the first generation, 48 h; P. falciparum luciferase growth in erythrocytes, 48 h; Potency, µM (doses to about 28.7 µM), usual class: inhibitors; hit rate 5.9% among 310,000; AID 504832
#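 Cell-based growth assay: transgenic P. falciparum expressing firefly luciferase, cultured in red cells within RPMI 1640 containing 0.5% w/v Albumax, 24 mM bicarbonate and gentamycin. A drop in luciferase activity indicates inhibition.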
# Pf growth 96h = P. falciparum growth inhibition at 96 hour, primary screen for plastid delayed-death inhibitors; hit rate 6.9% among 320,000; P. falciparum luciferase reporter growth, 96 h; Potency, µM (doses to about 28.7 µM), usual class: inhibitors
#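 Readout is luminescence from an integrated firefly luciferase in P. falciparum. Red cells, 2% hematocrit and 0.05% parasitemia final, were cultured with compound through two parasite generations (96 hours) at 37 C, 5% CO2.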
# LmPK inhibitor = LmPK (Leishmania mexicana) enzyme inhibition; Potency, µM (top dose mostly 57.5 µM), hits mostly inhibitors; purified LmPK, Kinase-Glo ATP luminescence, 1 h; hit rate 0.37% among 290,000
# Target sequence (Q27686 whole entry, looked up): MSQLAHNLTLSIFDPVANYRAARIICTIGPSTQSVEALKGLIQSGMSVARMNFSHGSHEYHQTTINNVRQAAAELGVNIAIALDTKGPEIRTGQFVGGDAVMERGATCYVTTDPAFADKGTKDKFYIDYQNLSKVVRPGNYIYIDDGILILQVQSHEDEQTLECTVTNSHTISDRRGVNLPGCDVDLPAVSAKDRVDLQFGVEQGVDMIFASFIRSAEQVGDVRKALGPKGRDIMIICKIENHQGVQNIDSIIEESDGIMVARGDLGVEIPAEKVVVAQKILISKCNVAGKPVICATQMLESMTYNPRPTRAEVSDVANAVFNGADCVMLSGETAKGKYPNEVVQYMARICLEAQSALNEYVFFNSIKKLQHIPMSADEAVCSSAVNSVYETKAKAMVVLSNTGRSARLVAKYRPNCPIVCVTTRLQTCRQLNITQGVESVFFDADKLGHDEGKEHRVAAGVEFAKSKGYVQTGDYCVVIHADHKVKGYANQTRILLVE
#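 ATP generated from ADP (0.1 mM) and PEP (0.5 mM) by 0.1 nM LmPK over 1 h at room temperature (pH 7.2 imidazole buffer) was detected by coupled luciferase luminescence. Values were normalized to uninhibited and no-enzyme wells.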
# Shiga inhibitor = inhibitors of Shiga toxin in Vero cells | Vero cells, Shiga toxin protein synthesis inhibition reporter | inhibition, % at 38.7 µM | hit rate 9.2% among 290,000 | AID 2315; in the data active means inhibition mostly above about 28%, no sharp cut-off; inactive means mostly below about 43%
# Cycloheximide cs = affects cycloheximide protein synthesis inhibition readout, counter-screen. hit rate 12% among 300,000. AID 2314. max response, %. cell reporter, cycloheximide protein synthesis inhibition counterscreen; in the data active means max response mostly above about 13%, no sharp cut-off; inactive means mostly below about 14%; further: read at 38.3 µM for the half of the compounds with a filed dose
# A number is an active result; 0 = inactive; ? = inconclusive; - = not tested or not shown; [ ] = remark or other dose. Most compounds without a hit are left out; they make up all but 22% or so of the library. Unless noted, the call rests on the fitted dose curve; in most records, active means well fitted inhibition curve with a large enough effect; inconclusive means small, poorly fitted or top-dose-only effect, or another doubt; inactive means no such curve, though single readings can be large or run the other way.
SMILES,Pf growth 48h,Pf growth 96h,LmPK inhibitor,Shiga inhibitor,Cycloheximide cs
CSc1ccc(S(=O)(=O)N2CCC(C(=O)NCC3CCCO3)CC2)cc1 (stereo not drawn),0,0,0,0,0
NCC(=O)Nc1ccc(Br)cc1,?,0,0[11.5 µM],0,0
CS(=O)(=O)c1nc(S(=O)(=O)c2ccc(Cl)cc2)c(NCCCN2CCCC2=O)s1,0,0,0,0,0
Cc1cc(-c2nc3cccnc3s2)ccc1NS(=O)(=O)c1cccs1,0,0,0,137.8,47.8
COc1ccccc1C(=O)Nc1c(C(=O)N(CCN(C)C)Cc2ccco2)oc2ccccc12,?,10.4µM,0,0,0
O=C(Nc1ccccn1)c1sc2cc([N+](=O)[O-])ccc2c1Cl,0,0,0,59,21
O=C(CN1CCN(c2ccccc2)CC1)NC(=O)NCc1ccco1,0,0,0,0,0
COc1ccccc1C(=O)NNC(=O)c1cccc(F)c1,0,0,?,88.0,50.7
C[C@H](NC(=O)c1nc[nH]c1C(=O)NCCCCCNC(=O)OC(C)(C)C)c1ccccc1,10µM,5.2µM,-,-,-
O=C(N=C1c2ccccc2CN1c1ccc(F)c(F)c1)c1cccnc1,?,0,0,0,28.7
CCOC(=O)C1=C(C)N(C)C(=O)NC1c1cc2c(cc1[N+](=O)[O-])OCO2 (stereo not drawn),0,0,0,0,0
Cc1nc2ccc(N)cc2s1,0,0,0,0,0
Cc1ccc(OCC(=O)Nc2ccc(N3CCCC3)cc2)cc1C,12µM,0,0,0,0
Cc1cc(NC(=O)C(C)Oc2ccccc2)no1 (stereo not drawn),0,0,0,0,0
COc1ccc(-c2cccc(NC(=O)c3cccs3)c2)nn1,9.28µM,7.38µM,-,-,-
COc1ccc(NC(=O)Nc2ccc(Br)cn2)cc1,0,0,0,77,0
CC(Cn1cncn1)C(=O)N1CCN(S(=O)(=O)c2ccc(Cl)cc2)CC1 (stereo not drawn),0,0,0,0,0
Cc1cc2nc(-c3cccnc3SCC(=O)NC3CC3)[nH]c2cc1C,0,0,14µM,52,23
Cc1ccc(-c2n[nH]c(=S)n2/N=C/c2ccc(C(=O)O)cc2)cc1,-,0,0,0,0
O=C(CCC(=O)c1ccc(F)cc1)Nc1ccccc1Cl,0,?,0,35.9,0
Cc1ccc(CN2CCN(Cc3ccc(-n4cccn4)cc3)CC2CCO)cc1 (stereo not drawn),0,0,0,0,0
CC(C)NC(=O)C1CCN(C2CCN(C(=O)c3scc4c3CCCC4)CC2)CC1,?,?,0,0,0
CC(=O)O[C@]1(C(C)=O)CCC2C3C=C(C)C4=CC(=O)CC[C@]4(C)C3CC[C@@]21C (stereo partly drawn),?,?,0,0,0
CC(=NCc1ccco1)c1c(O)n(C2CCCCC2)c(=O)[nH]c1=O,?,0,0,0,0
CC(C)OCCCn1c(-c2ccc(Br)cc2)c[nH]c1=S,?,0,13µM,0,0
SMILES,Pf growth 48h,Pf growth 96h,LmPK inhibitor,Shiga inhibitor,Cycloheximide cs
COc1ccc(-c2nn(-c3ccccc3)cc2/C=N/NS(=O)(=O)c2ccccc2)cc1,?,12µM,0,0,0
COc1ccc(/C=N/Nc2nnc(C)n2N)cc1OC,?,0,0,0,0
CCCOC(=O)c1cc(-c2ccc(C=O)o2)ccc1Cl,0,?,0,0,29.1
O=C(/C=C/c1cccc(Cl)c1)NCCCN1CCOCC1,0,?,0,0,0
COC(=O)c1ccc(N=Nc2ccccc2)cc1,0,0,0,79,32
O=C(Nc1nc(-c2ccccn2)cs1)c1ccc(Cl)s1,-,0.37µM,0,0,0
Cc1ccc(Sc2ccc(S(=O)(=O)Nc3ccc(CC(=O)O)cc3)cc2)cc1C,?,0,-,-,-
COc1ccc(N(CC(=O)Nc2ccc(F)cc2)S(=O)(=O)c2ccccc2[N+](=O)[O-])c(OC)c1,?,0,0,0,0
CCN(CC)CCCN=C(C)c1c(O)n(C2CCCCC2)c(=O)[nH]c1=O,0,6.6µM,0,0,0
Cc1ccc(NC(=O)COc2cccc(-n3cnnn3)c2)cc1[N+](=O)[O-],?,0,0,0,0
O=C(Nc1nc(-c2cccc3ccccc23)cs1)c1cnccn1,0,0,0,0,0
COc1ccc(CN2CCNC(=O)C2CC(=O)NCCc2cnccn2)cc1C (stereo not drawn),0,14.7µM,0,0,0
CC(=O)Nc1ccc(NC(=O)CCS(=O)(=O)c2ccc3c(c2)oc(=O)n3C)cc1,0,9.28µM,0,0,0
COc1ccc(CCNC(=O)c2ccccc2NS(=O)(=O)c2c(F)cccc2F)cc1,?,0,0,0,0
CCN(CC)S(=O)(=O)c1ccc(N2CCOCC2)c(NC(=O)Cc2cccc3ccccc23)c1,13.1µM,3.7µM,0,0,0
Cc1occc1C(=O)NNC(=O)c1cccc(F)c1,0,0,0,0,0
CCOC(=O)c1c(NC(=O)CN2C(=O)NC3(CCC(CC)CC3)C2=O)sc(C)c1-c1ccc(C)cc1 (stereo not drawn),0,0,0,0,0
Cc1cccc2cc(CN(CC(C)C)S(=O)(=O)c3ccccc3)c(=O)[nH]c12,?,13µM,0,0,0
CCc1cccc(NC(=O)CCNS(=O)(=O)c2cc(Br)cnc2N)c1,13µM,0,0,0,0
CCN=C1S/C(=C/c2ccc(-c3ccc(F)cc3)o2)C(=O)N1CC,?,0,0,0,0
Cc1ccc(OCCOCCN2CCCCC2)c([N+](=O)[O-])c1,?,0,0,0,0
Cc1nc(/C(N)=N/OC(=O)c2cccc(Cl)c2)c(C(F)(F)F)o1,0,0,0,0,11.3
Cc1[nH]c2ccccc2c1Cc1nnc(SCCC#N)o1,0,0,0,0,0
CN1CCN(C(=O)c2cc3ccccc3cc2O)CC1,?,0,-,-,-
Cc1nc(-c2ccc(F)cc2)c(CC(=O)N(C)CC(=O)Nc2ccc(F)cc2)s1,0,?,-,-,-
SMILES,Pf growth 48h,Pf growth 96h,LmPK inhibitor,Shiga inhibitor,Cycloheximide cs
CCOC(=O)N1CCC(NC(=O)c2cc(-c3ccc(OC)cc3)nc3ccccc23)CC1,?,0,0,0,0
Fc1ccc2c(c1)C(c1ccncc1)=NNC(c1ccccc1)=N2,?,?,0,72.4,61.5
O=P(c1ccccc1)(c1ccccc1)c1nc(-c2ccc(Cl)cc2)oc1N1CCOCC1,10µM,0,0,0,0
COc1ccccc1CN(C)CC(=O)Nc1cccc(S(=O)(=O)N2CCCCC2)c1,11.7µM,?,-,-,-
COC(=O)n1c(=O)oc2ccccc21,0,0[5.75 µM],0,0,0
CCOC(=O)C(C(=O)Nc1ccc(C)cc1)C1CCCCC1 (stereo not drawn),-,0,0,0,0
NC1=NCC2c3ccccc3Cc3ccccc3N12 (stereo not drawn),?,6.7µM,-,0,0
COC(=O)c1ccccc1NC(=O)Nc1ccc(Br)cn1,0,0,0,0,0
CC(C)(C)c1ccc(S(=O)(=O)NCC(=O)N2CCCC2)cc1,0,?,0,-,0
CCOCCOC(=O)CCSc1n[nH]c(=O)[nH]c1=O,0,10µM,0,0,0

# Screening results as filed in PubChem BioAssay.
